Screening data from PubChem BioAssay.
Compounds with a hit are over-represented: about 1.4% of the library has one in this group of screens.
Nox1 inh – blocks human NADPH oxidase 1 activity. Q9Y5S8. HT29 cells, luminol chemiluminescence ROS. inhibition, % at 6.7 µM. actives 0.81% (n = 16,000). AID 1792
Target sequence (Q9Y5S8 whole entry, looked up): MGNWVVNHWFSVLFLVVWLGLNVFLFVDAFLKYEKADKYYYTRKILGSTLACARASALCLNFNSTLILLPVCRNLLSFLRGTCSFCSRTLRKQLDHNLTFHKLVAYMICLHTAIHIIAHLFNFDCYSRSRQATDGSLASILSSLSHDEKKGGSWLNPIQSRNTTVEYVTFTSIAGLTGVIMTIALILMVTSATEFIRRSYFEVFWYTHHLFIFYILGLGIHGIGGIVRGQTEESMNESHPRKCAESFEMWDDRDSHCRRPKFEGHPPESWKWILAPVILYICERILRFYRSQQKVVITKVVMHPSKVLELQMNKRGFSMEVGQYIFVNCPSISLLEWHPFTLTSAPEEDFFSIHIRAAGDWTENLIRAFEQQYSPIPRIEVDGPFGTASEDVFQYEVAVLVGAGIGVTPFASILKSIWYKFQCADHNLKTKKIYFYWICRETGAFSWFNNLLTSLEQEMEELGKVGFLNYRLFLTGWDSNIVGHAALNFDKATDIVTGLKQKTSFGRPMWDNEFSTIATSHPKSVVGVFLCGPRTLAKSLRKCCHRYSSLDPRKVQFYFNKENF
luminol inh ctr – quenches luminol chemiluminescence in Nox1 counter-screen; HRP/luminol/H2O2 chemiluminescence counterscreen; inhibition, % at 6.7 µM; actives 0.4% (n = 16,000); also: reference of the scale not given here
Numbers without * were called inactive. Rule as the data show it: active = inhibition above about 75%; inactive = the rest.

SMILES | Nox1 inh | luminol inh ctr
Cn1c(=O)n(C)c(=O)n(C)c1=O | -33.7 | 2.4
CC(C)(NO)C(=O)c1ccccc1 | 22.2 | -1.5
CNC(=O)Oc1ccc(-c2nc(CSc3ccc(Cl)cc3)cs2)cc1 | -27.2 | 101.7*
